Anthrax LF inh2 – Bacillus anthracis LF protease inhibitors, primary screen, biochemical, multiplex microsphere, MLPCN library; actives 0.12% (n = 360,000); AID 588501, 2011; Lethal factor (Bacillus anthracis), P15917; inhibition, % at 10 µM; multiplex microsphere protease cleavage assay; also: plate controls were buffer without enzyme for full effect and enzyme alone for no effect
Target sequence (P15917 whole entry, looked up): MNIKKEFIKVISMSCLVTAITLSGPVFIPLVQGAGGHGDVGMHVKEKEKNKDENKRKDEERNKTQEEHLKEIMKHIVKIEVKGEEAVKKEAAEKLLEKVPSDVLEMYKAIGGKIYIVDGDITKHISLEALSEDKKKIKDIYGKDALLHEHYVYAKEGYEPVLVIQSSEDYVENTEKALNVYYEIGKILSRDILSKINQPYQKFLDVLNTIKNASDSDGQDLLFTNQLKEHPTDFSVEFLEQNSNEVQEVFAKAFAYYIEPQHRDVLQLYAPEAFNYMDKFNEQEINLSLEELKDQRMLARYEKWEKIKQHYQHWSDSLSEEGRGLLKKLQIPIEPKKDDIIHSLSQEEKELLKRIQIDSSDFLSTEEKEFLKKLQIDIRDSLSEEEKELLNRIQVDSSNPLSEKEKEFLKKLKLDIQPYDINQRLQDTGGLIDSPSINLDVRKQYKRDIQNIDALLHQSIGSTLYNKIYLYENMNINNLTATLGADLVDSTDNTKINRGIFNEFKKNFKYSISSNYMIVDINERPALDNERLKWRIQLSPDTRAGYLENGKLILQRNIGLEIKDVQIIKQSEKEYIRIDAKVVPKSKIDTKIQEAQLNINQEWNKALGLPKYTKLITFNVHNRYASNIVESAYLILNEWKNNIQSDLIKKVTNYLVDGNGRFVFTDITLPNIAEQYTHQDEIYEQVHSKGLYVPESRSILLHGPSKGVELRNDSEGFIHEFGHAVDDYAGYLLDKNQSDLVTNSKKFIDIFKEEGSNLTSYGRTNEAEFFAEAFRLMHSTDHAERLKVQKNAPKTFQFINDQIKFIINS
Bead autofluor – compound fluorescence in toxin protease inhibitor counterscreen. AID 624483. fluorescence intensity (no concentration beside the values). compound autofluorescence counterscreen, microsphere flow cytometry; active compounds read high. actives 3.1% (n = 360,000); in the data active = fluorescence intensity above about 16000; inconclusive = no clear call, values can overlap the other calls
BoNT-A LC inh2 – BoNT/A light chain protease inhibitors, primary screen, biochemical, flow cytometry, MLPCN library | AID 588499, 2011 | actives 0.17% (n = 360,000) | Botulinum neurotoxin type A light chain protease (Clostridium botulinum A str. ATCC 3502) | multiplex microsphere protease substrate cleavage | inhibition, % at 10 µM; also: plate controls were buffer without enzyme for full effect and enzyme alone for no effect
BoNT-F LC inh – BoNT/F light chain protease inhibitors, primary screen, biochemical, flow cytometry, MLPCN library; AID 588497, 2011; Multiplex microsphere protease cleavage assay; Botulinum neurotoxin type F light chain protease (Clostridium botulinum); actives 0.22% (n = 360,000); inhibition, % at 10 µM; in the data active = inhibition above about 35%, passing the limit was not always enough; inconclusive = no clear call, values can overlap the other calls; also: plate controls were buffer without enzyme for full effect and enzyme alone for no effect
BoNT-A LC CP1 – BoNT/A light chain protease inhibitors, confirmation, biochemical, flow cytometry, cherry pick 1 | shares compounds with BoNT-F LC inh | multiplex microsphere protease assay | inhibition, % at 10 µM | actives 3% (n = 720); in the data active = inhibition above about 32%
BoNT-F LC CP1 – BoNT/F light chain protease inhibitors, confirmation, biochemical, flow cytometry, cherry pick 1 | shares compounds with BoNT-F LC inh | multiplex microsphere protease cleavage assay | inhibition, % at 10 µM | 720 tested, under 10 active; call rule not given here
LF protease CP1 – Bacillus anthracis LF protease inhibitors, confirmation, biochemical, multiplex microsphere, cherry pick 1; shares compounds with BoNT-F LC inh; multiplex microsphere protease cleavage assay; inhibition, % at 10 µM; 720 tested, under 10 active; call rule not given here
Active calls of the source: *; ? = inconclusive; . = no result shown. This is a sample that favours compounds with a hit; in the whole collection about 3.5% have one here. Rule as the data show it, unless noted: active = inhibition above about 30%; inconclusive = no clear call, values can overlap the other calls; inactive = below that.

SMILES | Anthrax LF inh2 | Bead autofluor | BoNT-A LC inh2 | BoNT-F LC inh | BoNT-A LC CP1 | BoNT-F LC CP1 | LF protease CP1
CN(C)/C=C(\C#N)C(=O)Nc1ccc(F)cc1 | -2 | 2146 | 0 | -3 | . | . | .
FC(F)(F)c1ccc(CNCCc2ccc3c(c2)OCO3)cc1 | 2 | 3048 | 5 | 71* | 1 | -6 | 1
COC(=O)C1Cc2ccccc2CN1S(=O)(=O)c1ccc(C)cc1 (stereo not drawn) | -7 | 3884 | 1 | 36* | 1 | 4 | -3
COC(=O)CCSc1cc([N+](=O)[O-])cc2c1c(C1OCCO1)nn2-c1ccccc1 | 14 | 2047 | 33* | 5 | 8 | 0 | 2
CCOC(=O)C1CCN(C(c2cc3ccc(C)c(C)c3[nH]c2=O)c2nnnn2C2CCCCC2)CC1 (stereo not drawn) | 12 | 60118* | 33* | 38* | -2 | -5 | -4
Cc1cc(Cl)cc2c1NC(=O)[C@]21[C@@H]2C(=O)N(Cc3ccccc3)C(=O)[C@@H]2[C@@H]2CCCN21 | 0 | 3642 | 2 | -10 | . | . | .
O=C(Nc1ccc2nc(-c3cccs3)c(-c3cccs3)nc2c1)N1CCOCC1 | 41* | 18209* | 68* | 29 | 39* | 2 | 16
Cn1c(SCC(=O)Nc2ccc(NC(=O)c3cccc(F)c3)cc2)nnc1-c1ccncc1 | 6 | 3071 | -2 | 6 | . | . | .
Cc1cccc(OCc2n[nH]c(=S)o2)c1 | 1 | 24801* | -1 | 0 | . | . | .
O=C1[C@@H]2[C@H](Cc3ccc(O)cc3)N[C@]3(C(=O)Nc4ccccc43)[C@@H]2C(=O)N1c1ccc(F)cc1 | 15 | 9543 | -1 | 2 | . | . | .
CCc1ccc(-c2cc(C(F)(F)F)n3nc(C(=O)Nc4c(C)nn(Cc5ccccc5Cl)c4C)cc3n2)s1 | 29 | 21126* | ? | 17 | 5 | 3 | 4
CC(C)n1nc(C(=O)Nc2nc3ccc(S(C)(=O)=O)cc3s2)c2ccccc2c1=O | 2 | 5999 | 0 | -1 | . | . | .
CN(C(=O)c1ccc(NC(=O)Cc2ccc(NC(=O)C3CCCN(C(=O)C4CC4)C3)cc2)cc1)C1CCCC1 (stereo not drawn) | -1 | 3311 | 0 | 1 | . | . | .
Cc1cccc(N2CCN(C(=O)CCS(=O)(=O)c3ccc4c(c3)NC(=O)CO4)CC2)c1C | 0 | 5356 | 0 | 14 | . | . | .
COc1ccc(C(=O)Oc2coc(CSc3nnc(NC(=O)c4cccs4)s3)cc2=O)cc1 | 0 | 2075 | 0 | 3 | . | . | .
CCN(CC)c1ccc(C(=O)NC(=S)N2CCN(Cc3ccc4c(c3)OCO4)CC2)cc1 | 6 | 22907* | -13 | 51* | -12 | -5 | -3
CCOc1ccc(-c2nc(CSc3nncs3)cs2)cc1OC | -28 | ? | 25 | 41* | -1 | -6 | -8
C=CCn1c(SCC(=O)Nc2nc(C)cs2)nnc1C(CO)NC(=O)c1ccccc1 (stereo not drawn) | 1 | 4560 | 2 | 30 | -1 | 2 | -3
Fc1ccc(-c2nnc3ccccn23)cc1 | -1 | 2599 | -1 | -6 | . | . | .
O=C(Nc1ccc2c(c1)OCO2)c1ccc(CN2CCOCC2)cc1 | -4 | 8309 | 0 | -13 | . | . | .
Cc1cccc(NC(=O)CNC(=O)c2ccc(-n3cncn3)c([N+](=O)[O-])c2)c1C | -1 | 5277 | 2 | -5 | . | . | .
CCCCOc1ccc(-c2ncc(N)cn2)cc1 | 12 | 3821 | -1 | 5 | . | . | .
O=C(Nc1ccccc1)C1CCN(S(=O)(=O)c2cccs2)CC1 | 5 | 8563 | 2 | -2 | . | . | .
CC1=Nn2c(nnc2-c2cc(-c3ccccc3)n[nH]2)SC1 | -2 | 4836 | -1 | -24 | . | . | .
N#Cc1ccc(S(=O)(=O)NC2CCCCNC2=O)cc1 (stereo not drawn) | 0 | 3770 | -1 | 42* | 1 | -8 | 0
SMILES | Anthrax LF inh2 | Bead autofluor | BoNT-A LC inh2 | BoNT-F LC inh | BoNT-A LC CP1 | BoNT-F LC CP1 | LF protease CP1
Cn1c(=O)c(/C=C/c2ccccc2)nc2ccccc21 | 16 | 2731 | 49* | 3 | 40* | 7 | 21
Cc1cc2cc(CNC(=O)Nc3ccccc3)ccc2[nH]1 | -84 | 3218 | 55* | -117 | 6 | -46 | -8
CC1Oc2ccccc2N(CC(=O)NC2CCCC2)C1=O (stereo not drawn) | -1 | 3948 | 1 | 35* | -2 | -3 | 3
COC(=O)C1C2C=CC3(CN(Cc4ccco4)C(=O)C13)O2 (stereo not drawn) | 0 | 5953 | 0 | -8 | . | . | .
COC(=O)c1cc(=O)c2c(ccc3oc(=O)ccc32)[nH]1 | 2 | 5174 | 1 | 1 | . | . | .
O=C(NCc1cccc(Cl)c1)N1CCN(S(=O)(=O)c2ccccc2F)CC1 | -7 | 3551 | 6 | 69* | 0 | -7 | 4
CC(=O)Nc1ccc(NC(=O)CSc2nnc(N)n2-c2ccccc2)cc1 | -5 | 3673 | 4 | 39* | -2 | -5 | -4
Cc1ccc(C(=O)Nc2c(C)n(C)n(-c3ccccc3)c2=O)cc1S(=O)(=O)N1CCOCC1 | 0 | 2306 | 1 | 4 | . | . | .
CCCn1c2ccccc2c2nc3ccccc3nc21 | 31* | 4676 | 57* | -6 | 12 | 4 | 9
Cc1ccc2cc(C#N)c(N3CCN(C(=O)c4cccs4)CC3)nc2c1 | -12 | 3441 | -3 | 40* | -3 | -10 | -5
CCO[C@H]1OC(C(=O)O)=C[C@@H](c2coc3ccccc3c2=O)[C@@H]1CCCO | 7 | 3538 | -1 | 1 | . | . | .
CCCCCOc1ccc(C(=O)NC(C(=O)O)C(C)C)cc1 (stereo not drawn) | 4 | 6207 | ? | 39* | 0 | -2 | -2
CN(CC(=O)Nc1cccc(F)c1)C(=O)c1cccnc1Sc1ccccc1Cl | 1 | ? | 38* | 0 | 2 | 6 | 5
Cc1cccn2c(=O)c3cc(C#N)c(=O)n(-c4c(C)n(C)n(-c5ccccc5)c4=O)c3nc12 | 19 | 8824 | 1 | 3 | . | . | .
COc1ccc(NC(=O)C2CC(c3ccc(Cl)cc3)=NO2)cc1 (stereo not drawn) | 45* | 3152 | 0 | -1 | 0 | -6 | -2
CCc1nc(NCc2ccco2)c2oc3ccccc3c2n1 | -1 | 3149 | -1 | 1 | . | . | .
Cc1cc2cc(CNC(=O)c3cccs3)ccc2n1C | -3 | 1271 | 79* | -72 | 15 | -34 | 2
CC(C)N(C)Cc1cn(C)nc1-c1ccc(Oc2ccccc2)cc1 | 0 | 3249 | -2 | 36* | 0 | -6 | 1
Cc1ccccc1Nc1nc(N)nc(COC(=O)c2cccn2C)n1 | 8 | 9913 | 2 | 4 | . | . | .
CCCCC[C@@H](C)N1C[C@@H](COCc2ccccc2)Oc2cc(N3CC[C@H](N(C)C)C3)ccc2S1(=O)=O | -6 | 5858 | 1 | -16 | . | . | .
COCCCN1C(=O)c2ccccc2C1C(=O)NC1CCCCCC1 (stereo not drawn) | 1 | 22972* | 2 | 1 | . | . | .
COc1ccc(S(=O)(=O)NC(C)C(=O)NCc2cccnc2)cc1OC (stereo not drawn) | -8 | 3728 | -1 | 44* | 1 | -3 | 0
Cc1cc2cc(CNC(=S)NCc3ccccc3)ccc2n1C | -80 | 2043 | 45* | -120 | . | . | .
